In PubChem BioAssay (NCATS):
Results filed as inconclusive are left out. Entries that show only a call come without a potency. Calls of active or inactive are those of the source. The call rests on the fitted dose curve; in most records, active means well fitted curve in the direction sought with a large enough effect; inconclusive means small, poorly fitted or top-dose-only effect, or another doubt; inactive means no such curve, though single readings can be large; an effect the other way counts as inactive or inconclusive.

How the values were obtained:
[1] = NS1 protein of Zika virus - qHTS assay to identify small molecule inhibitors in human HEK 293 cells (AID 1347053); further: nearly all actives have a fitted effect of over 55% in size
How it was run: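 TR-FRET signal from two anti-ZIKV NS1 antibodies quantified NS1 in HEK 293 cells 24 h after MR766 infection at MOI = 0.5; compounds were added 1 h before virus. Uninfected cells and infected cells defined the NS1 normalization range.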

[2] = qHTS of pediatric cancer cell lines to identify multiple opportunities for drug repurposing: Primary screen for TC32 cells (AID 1347089); further: nearly all actives have a fitted effect of over 60% in size
How it was run: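 Luminescent ATP read-out (CellTiter-Glo) of metabolically active TC32 cells after 48 h exposure. Concentration-response curves came from 11-point (MIPE, 0.78 nM–46 µM) or 8-point (NPC, 0.59 nM–46 µM) primary titrations; follow-up used 11 points.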

[3] = qHTS of pediatric cancer cell lines to identify multiple opportunities for drug repurposing: Primary screen for DAOY cells (AID 1347090); further: nearly all actives have a fitted effect of over 55% in size
How it was run: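 Eight- or eleven-point concentration series, 48 h treatment at 37 degrees C in growth media; readout CellTiter-Glo luminescence. Potency and efficacy were taken from the concentration-response curves.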
Potency means the concentration at half of the fitted maximal effect.

SMILES	Potency [1]	Potency [2]	Potency [3]
COc1cc(O)c2c(c1)C(=O)c1cc(C)cc(O)c1C2=O	inactive	inactive	inactive
O=C(Nc1c(Cl)cncc1Cl)c1ccc(OC(F)F)c(OCC2CC2)c1	inactive	inactive	inactive
CN(C)c1cc(NC(=O)CNC(C)(C)C)c(O)c2c1C[C@@H]1C[C@H]3[C@H](N(C)C)C(=O)C(C(N)=O)=C(O)[C@@]3(O)C(=O)C1=C2O	inactive	inactive	inactive
O=C(CCN1CCN(C(=O)OCc2cc(Cl)cc(Cl)c2)CC1)c1ccc2[nH]c(=O)oc2c1	inactive	inactive	inactive
NS(=O)(=O)c1ccc(NC2=CC(=O)c3ccccc3C2=O)cc1	inactive	–	inactive
O=c1cc(N2CCOCC2)oc2c(-c3cccc4c3sc3ccccc34)cccc12	18.7 µM (active)	inactive	18.7 µM (active)
CC(C)(C)OC(=O)N[C@H]1CCCCCC=C[C@@H]2C[C@@]2(C(=O)NS(=O)(=O)C2CC2)NC(=O)[C@@H]2C[C@@H](OC(=O)N3Cc4cccc(F)c4C3)CN2C1=O	inactive	inactive	inactive
O=C(NOCC(O)CO)c1cc(Br)c(F)c(F)c1Nc1ccc(I)cc1F (configuration not stated)	inactive	–	14.8 µM (active)
Nc1ncnc2c1ncn2[C@@H]1O[C@@H](CO)[C@H](O)[C@H]1O	inactive	inactive	inactive
COc1cc2ncnc(-n3nc(-c4ccccn4)nc3N)c2cc1OC	inactive	inactive	18.7 µM (active)
COC1CCC(N(C(=O)C2CCC(C)CC2)c2cc(C3=CCCCC3)sc2C(=O)O)CC1 (configuration not stated)	inactive	inactive	inactive
O=C(O)C=Cc1ccc(O)c(O)c1	inactive	inactive	7.43 µM (active)
CC=CCC=CCCC(=O)[C@H]1O[C@@H]1C(N)=O	inactive	inactive	inactive
N[C@H](CSC(c1ccccc1)(c1ccccc1)c1ccccc1)C(=O)O	inactive	inactive	18.7 µM (active)
O=c1[nH]cnc2c1ncn2[C@H]1CC[C@@H](CO)O1	inactive	inactive	inactive
CCC(CC)[C@H](NC(C)=O)[C@@H]1[C@H](O)[C@@H](C(=O)O)C[C@@H]1N=C(N)N	inactive	inactive	inactive

SMILES	Potency [1]	Potency [2]	Potency [3]
O=C(Nc1ccccc1-c1cn2c(CN3CCNCC3)csc2n1)c1cnc2ccccc2n1	inactive	inactive	23.5 µM (active)
OC[C@@H](O)[C@H](O)[C@H](O)[C@@H](O)CO	inactive	inactive	inactive
CN[C@@H](C)C(=O)N[C@H]1CN(C(=O)CC(C)C)CC[C@H]2CC[C@@H](C(=O)NC(c3ccccc3)c3ccccc3)N2C1=O	inactive	inactive	2.35 µM (active)
CO[C@H]1C(=O)[C@]2(C)[C@@H](OC)C[C@H]3OC[C@@]3(OC(C)=O)[C@H]2[C@H](OC(=O)c2ccccc2)[C@]2(O)C[C@H](OC(=O)[C@H](O)[C@@H](NC(=O)OC(C)(C)C)c3ccccc3)C(C)=C1C2(C)C	–	1.47 µM (active)	–
CCCCCNC(=O)N1CCC(CN(Cc2ccc(Cl)cc2)Cc2ccc([N+](=O)[O-])s2)C1 (configuration not stated)	–	inactive	–
Nc1nc(F)nc2c1ncn2[C@@H]1O[C@H](COP(=O)(O)O)[C@@H](O)[C@H]1O	inactive	–	4.69 µM (active)
Nc1ncnc2c1nc(Cl)n2[C@@H]1O[C@H](CO)[C@@H](O)[C@@H]1O	–	inactive	–
NC(CO)(CO)CCc1ccc(Sc2cccc(OCc3ccccc3)c2)cc1Cl	9.35 µM (active)	–	23.5 µM (active)
CC(=Cc1ccccc1)C=C1SC(=S)N(CC(=O)O)C1=O	inactive	–	inactive
Cc1c(NC(=O)c2ccc(C(C)(C)C)cc2)cccc1-c1cn(C)c(=O)c(Nc2ccc(C(=O)N3CCOCC3)cc2)n1	–	inactive	–
COc1cc(Nc2ncc(F)c(Nc3ccc4c(n3)NC(=O)C(C)(C)O4)n2)cc(OC)c1OC	–	inactive	–
N#CC1(c2ccc(NC(=O)c3cccnc3NCc3ccncc3)cc2)CCCC1	inactive	–	inactive
CCS(=O)(=O)N1CC(CC#N)(n2cc(-c3ncnc4[nH]ccc34)cn2)C1	–	inactive	–
O=C(O)C(O)Cc1ccc(O)c(O)c1 (configuration not stated)	inactive	–	inactive
Cc1ccc(Nc2cc(-c3cccc(N4C(=O)c5ccccc5C4=O)c3)ncn2)cc1NS(C)(=O)=O	–	inactive	–
